Consider 15 molecules from PubChem BioAssay (NCI).

Structures are written as SMILES. Compounds without any hit were thinned out: in the full panel of roughly 83,000, 20% have a hit.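 Interpretation: 100, growth as untreated; towards 0, rising growth inhibition; 0, no net growth; 0 to -100, cell death. Compounds scoring below 10 were considered active.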 Unmarked numbers belong to inactive results. The source made the active and inactive calls.

Common to all, as to assay: NCI-60 one-dose screen, 48 h (100 = growth as untreated, 0 = no growth, -100 = all killed)
Conditions in all cases: 10 µM unless noted

Assay [1] concerns DU-145 prostate.
Assay [2] concerns K-562 leukemia.
In assay [3] the test system is MALME-3M melanoma.
Assay [4] relates to MDA-MB-231 breast.
Assay [5] concerns SF-268 CNS.
Assay [6] has as its system SF-295 CNS.
For assay [7], the system named is SF-539 CNS.
Assay [8] deals with UACC-257 melanoma.
Assay [9] concerns M14 melanoma.
The test system of assay [10] is RXF 393 renal.

As for `COc1cc(C=C2c3ccccc3C(=O)c3ccccc32)ccc1OCCCCOc1cc2c(cc1OC)C(=O)N1CCCC1C=N2` (centres undefined), the growth in assay [1] was -92.7% (active); in assay [2] it was -15.4% (active); in assay [3] it was -28.8% (active); in assay [4], -23.7% (active); in assay [5], -59.9% (active); in assay [6], -42.2% (active). For the same molecule, the figures for the growth in assay [7], in [8] and in [9] were -70.9% (active), -73.3% (active) and -66.7% (active), respectively.

As for `CCCCCCCC(=O)OCC(=O)[C@]1(O)Cc2c(O)c3c(c(O)c2[C@@H](OC2CC(N)C(O)C(C)O2)C1)C(=O)c1c(OC)cccc1C3=O` (some centres undefined), the growth in assay [1] is -100% (active); in assay [2], -86.7% (active); in assay [3], -70.7% (active); in [4] it was -72.4% (active); in [5], -82.1% (active); in assay [6], -68.1% (active). Also, the growth in assay [7] is -79.9% (active); in assay [8], -98.2% (active); in [9] it was -69.8% (active).

On to `N#C[S-].[Au+].c1ccc(CN2[CH-]N(Cc3ccccc3)C(c3ccccc3)=C2c2ccccc2)cc1`, for which the growth in assay [1] was 23.6%; in assay [2], 0.413% (active); in [3], -5.77% (active); in assay [4] it was -36% (active); in [10] it was 3.56% (active); in assay [5], 29.9%. In addition, the values for the growth in assay [7], in [8] and in assay [9] were 22.9%, -9.77% (active) and 15.8%, respectively.

As to `Cc1ccc(Nc2nc3c(s2)C2=CC[C@@H]4[C@H](CC[C@]5(C)C(=O)CC[C@@H]45)[C@@]2(C)CC3)cc1`, the growth in assay [1] is 46.5%; in [2], 19.8%; in [3], 70%; in [4], 52.8%; in [5], 56.3%; in assay [6], 5.48% (active). Also, the values for the growth in assay [7], in assay [8] and in [9] were 3.73% (active), 80.3% and 62.2%, respectively.

As for `O=[N+]([O-])c1ccc(OP(=O)(CCl)N(CCCl)CCCl)cc1` (centres undefined), the growth in assay [1] is 110%; in assay [2] it was 97.1%; in assay [3], 109%; in assay [4] it was 124%; in assay [10], 101%; in assay [5], 104%. The results for the growth in [7], in [8] and in assay [9] were 105%, 99.9% and 98.6%, respectively.

Take `O=C(NCCN1CC1)C(=O)NCCN1CC1`: the growth was 90.2% in assay [1]; 87.9% in assay [2]; 103% in [3]; 99.3% in assay [4]; 77.8% in [5]; 51% in assay [6]. Also, the growth in assay [7] was 101%; in assay [8], 85.1%; in [9], 92.9%.

`O=C(Nc1ccc(Cl)cc1)Nc1nccs1`: the growth was 17.7% in [1]; 15.1% in assay [2]; 45.2% in assay [3]; 46.5% in assay [4]; 2.93% (active) in assay [10]; 48.8% in [5]. In addition, the growth in assay [7] was 10.8%; in [8], 44.3%; in assay [9] it was 18.1%.

`CCCCCC1(CCBr)C(=O)NC(=O)NC1=O`: the growth in assay [1] was 109%; in assay [2], 94.1%; in [3], 108%; in assay [4], 107%; in [10], 107%; in assay [7], 96.6%. Further, the figures for the growth in assay [8] and in [9] were 91% and 112%, respectively.

`O=C(O)c1ccc([S-])cc1.[Au+].c1ccc(CN2[CH-]N(Cc3ccccc3)C(c3ccccc3)=C2c2ccccc2)cc1`: the growth in assay [1] was -47.2% (active); in [2], -16.9% (active); in assay [3], -68.6% (active); in assay [4] it was -62.5% (active); in assay [10], -88.9% (active); in assay [5] it was -42.7% (active). Besides, the growth in assay [7] was -1.4% (active); in [8], -19.1% (active); in assay [9] it was -48.1% (active).

With `C[C@]12CCc3nc(Nc4ccccc4F)sc3C1=CC[C@@H]1[C@@H]2CC[C@]2(C)C(=O)CC[C@@H]12`, the growth was 28.4% in [1]; 21.7% in [2]; 75.7% in assay [3]; 92.5% in [4]; 78.8% in [5]; 51% in assay [6]. Moreover, the results for the growth in [7], in [8] and in [9] were 41.4%, 90.7% and 75.1%, respectively.

In the case of `CN(C)C(=O)Oc1ccccc1`, the growth in assay [1] is 108%; in assay [2], 111%; in assay [3], 109%; in [4], 115%; in assay [10], 122%; in assay [6], 103%. Further, the growth is 93.7% in [7], 98.9% in assay [8] and 103% in assay [9].

On to `COc1ccc(/C=C\c2cc(OC)c(OC)c(OC)c2)cc1OCC(=O)Nc1nc2ccc(F)cc2s1`, for which the growth was 30.2% in assay [1]; 38.1% in assay [2]; 38.3% in assay [3]; 46.7% in assay [4]; 9.41% (active) in assay [10]; 49.2% in assay [5]. The growth in [7] is 26.7%; in assay [8], 51%; in [9] it was 51.9%.

With `O=C1OCC2=C1C(c1ccccc1)c1cc3c(cc1N2)OCO3` (centres undefined), the growth in assay [1] was -36.2% (active); in assay [2] it was 14.5%; in [3], 58%; in assay [4] it was -1.65% (active); in [5], 10.4%; in [6], 6.68% (active). The growth is 4.21% (active) in assay [7], 35.2% in assay [8] and 10% in assay [9].

`COC[C@@H]1C[C@@]2(C)[C@@H](CC[C@@H]3[C@@H]2CC[C@@]2(C)[C@H]3CC[C@]2(C)O)CC1=O`: the growth in assay [1] was 102%; in assay [2] it was 85.8%; in assay [3] it was 96.4%; in assay [4], 116%; in assay [10] it was 105%; in assay [5], 102%. The figures for the growth in assay [7], in assay [8] and in [9] were 90.7%, 83.2% and 94.5%, respectively.

On to `CC(C)(N)Cc1ccccc1`, for which the growth in [1] is 115%; in assay [2], 92.8%; in assay [3] it was 112%; in assay [4], 119%; in assay [5], 113%; in assay [6] it was 98.1%. Besides, the growth in assay [7] is 107%; in assay [8], 101%; in [9], 105%.
